Reference: PubChem BioAssay AID612 (The Scripps Research Institute Molecular Screening Center, 2007)
The whole screen tested about 62,000 compounds, of which about 420 (0.68%) were called active. Many of the other results were omitted from the sample, so actives are more common in it than they were. Values without a mark were called inactive.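 The calls were made as follows: active = inhibition above the mean of all tested compounds plus 3 SD (cut at about 43% in these data); inactive = the rest.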

biological target: 5-hydroxytryptamine receptor 1A (Homo sapiens) (UniProt P08908); experiment: human 5-HT1a receptor antagonists, primary screen, cell-based, CHO, Ga15 NFAT-bla reporter (AID 612); details: CHO 5-HT1a Ga15 NFAT-bla reporter, antagonist mode; at 10 µM; active compounds read high;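 also: receptor stimulated by 5-CT agonist at 100 nM near EC80; beta-lactamase reporter measured by ratiometric fluorescence of a cleavable substrate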
Sequence (P08908 whole entry, looked up): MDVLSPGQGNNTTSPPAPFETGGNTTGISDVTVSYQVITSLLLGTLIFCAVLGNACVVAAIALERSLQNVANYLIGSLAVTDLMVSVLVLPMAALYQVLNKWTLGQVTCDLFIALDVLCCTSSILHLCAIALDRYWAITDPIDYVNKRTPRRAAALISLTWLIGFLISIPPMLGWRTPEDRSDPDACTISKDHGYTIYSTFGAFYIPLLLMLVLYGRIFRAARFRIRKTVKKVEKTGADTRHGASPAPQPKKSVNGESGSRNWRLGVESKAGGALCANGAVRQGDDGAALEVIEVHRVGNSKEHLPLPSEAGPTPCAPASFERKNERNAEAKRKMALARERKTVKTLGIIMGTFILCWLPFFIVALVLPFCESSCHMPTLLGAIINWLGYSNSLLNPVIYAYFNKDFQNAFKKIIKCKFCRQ

Row | Structure (SMILES) | inhibition
1 | O=S(=O)(NCc1ccccn1)c1ccc(F)cc1 | -4.1%
2 | O=C(CCCn1c(SCC(=O)c2ccc(F)cc2)nc2ccccc2c1=O)NCc1ccco1 | 7.8%
3 | O=C(Nc1ccc(-c2nnc(-c3ccccc3)o2)cc1)C1CCCO1 (stereo not given) | 9.7%
4 | CC1Cc2ccccc2N1C(=O)CSc1nnc(-c2ccc(S(=O)(=O)N3CCCCC3)cc2)o1 (stereo not given) | 1.4%
5 | CCCCNC(=O)c1ccccc1NC(=O)c1ccccc1N(C)S(C)(=O)=O | -13.1%
6 | Clc1ccc(C=NC23CN4CN(CN(C4)C2)C3)cc1 | -6.9%
7 | O=C(CSc1nnc(Cn2cnc3ccccc32)o1)c1ccccc1 | -8.1%
8 | CCCOc1ccccc1C1CC(=O)Nc2cc3c(cc21)OCO3 (stereo not given) | 54.2% (active)
9 | Cc1oc2nc(SCC(=O)NCc3cccnc3)nc(N)c2c1C | 5.1%
10 | CCOc1ccccc1C1NC(=O)NC(C)=C1C(=O)OCc1ccco1 (stereo not given) | -4.6%
11 | CC(C)COC(=O)c1ccc(NC(=O)C2C3C=CC(C3)C2C(=O)O)cc1 (stereo not given) | 4.8%
12 | COCCn1nnnc1C(c1cc2ccc(OC)cc2[nH]c1=O)N1CCc2ccccc2C1 (stereo not given) | 1.8%
13 | O=C(Nc1nnc(-c2ccc(Cl)cc2)o1)c1ccccc1Br | 8.9%
14 | Cc1ccc(-c2noc(CN3CCN(Cc4ccccc4)CC3)n2)cc1 | -3.3%
15 | CCOC(=O)N1CCC(Nc2c(NCCN3CCN(c4cccc(Cl)c4)CC3)c(=O)c2=O)CC1 | 1.9%
16 | CC(C)Cc1cc(C(=O)Nc2cc(Br)ccc2O)no1 | 17.4%
17 | Cc1ccc(C)c(NC(=O)C2CC(=O)N(C(C)C)C2)c1 (stereo not given) | -1.5%
18 | COc1ccc(NC(C)=O)cc1NC(=O)CN1CCN(c2ccccn2)CC1 | -0.2%
19 | O=C1c2cccnc2C(=O)N1Cc1cccs1 | -0.8%
20 | O=C(CCn1c(=O)[nH]c2ccccc2c1=O)NCCCN1CCN(c2cccc(Cl)c2)CC1 | 37.1%
